Compounds with a hit are over-represented: about 2.5% of the library has one in this group of screens.
EWS-Fli block: blocks EWS/Fli oncoprotein-driven transcription | hit rate 0.67% among 350,000 | A673 NR0B1-luciferase reporter, viability-normalised | inhibition, % at 12.6 µM | AID 651661;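 active = mean inhibition of at least 50% after viability correction, with every replicate also passing that limit; inconclusive = mean reaches 50% but only one of two replicates passes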;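 also: firefly luciferase signal divided by Alamar Blue viability fluorescence both relative to DMSO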
PAX8 inh HTS: PAX8 transcriptional activity inhibition | RMG-I TPO-luciferase reporter, SteadyGlo, 24 h | inhibition, % at 12.6 µM | hit rate 1.2% among 360,000 | AID 652154;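 active = mean replicate inhibition at least 60% with every replicate also reaching 60%; inconclusive = only one of the two criteria is met; inactive = mean below 60% and not all replicates reaching 60%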;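 also: luciferase light reporting Pax8 driven TPO promoter activity; plate controls were median of neutral control wells for no effect and mitoxantrone controls for full effect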
GAA850 FXN act: frataxin GAA850 promoter activation | HEK293 lucGAA850 FXN promoter luciferase reporter, 24 h; percent of 10 µM SAHA response | activation, % at 6 µM | hit rate 0.56% among 360,000;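 active = activation above the average of all compounds screened plus 3 SD, cutoff fixed separately per campaign, cut at about 7.5% in these data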;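 also: 0% = DMSO wells and 100% = 10 µM SAHA wells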
HIV Env fusion: blocks HIV Env-driven cell-cell fusion; HeLa-JRFL Env/CEM21 cell fusion, luciferase; inhibition, % at 12.3 µM; hit rate 1.1% among 360,000; AID 651610;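 active = mean replicate inhibition score of at least 50 and every replicate individually at or above 50; inconclusive = only one of the two criteria met; inactive = mean below 50 and not all replicates reaching 50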;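 also: 0% = plate neutral controls and 100% = maraviroc near 300 nM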
F508del corr: CFTR F508del correction in bronchial cells | hit rate 0.36% among 350,000 | activity (quench increase), % at 7.58 µM | CFBE cells, YFP halide quenching; stimulated with forskolin plus potentiator P3; % fluorescence drop versus neutral controls;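 active = mean added fluorescence quench of at least 8% versus neutral control, with both replicates also reaching 8%; inconclusive = only one of the mean or replicate conditions met; inactive = mean below 8% and not both replicates reaching 8%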;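 also: cells transiently co-express mutant CFTR-F508del with the halide-sensitive YFP; corrector assay measuring rescue of mutant channel to the surface after 24 h compound exposure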
* hit, by the source's call; [ ] = dose if it differs, or a comment.

Results for CC(=O)Nc1ccc(S(=O)(=O)c2ccnc3cc(Cl)ccc23)cc1 ?
EWS-Fli block: 4; PAX8 inh HTS: 110*; GAA850 FXN act: -1; HIV Env fusion: -2; F508del corr: -2

Results for C[C@@H]1CCCCO[C@@H](CN(C)C(=O)NC2CCCCC2)[C@@H](C)CN([C@H](C)CO)C(=O)c2cc(NS(=O)(=O)c3ccc(Cl)cc3)ccc2O1 ?
EWS-Fli block: 30; PAX8 inh HTS: -20; HIV Env fusion: -53[16.7 µM]; F508del corr: 1

What do the screens show for `CCCCCc1cc(=O)oc2c(C(CCN3CCCC3)c3ccc(N(C)C)cc3)c(OC)cc(OC)c12` (stereo not drawn)?
EWS-Fli block: 24; PAX8 inh HTS: 20; GAA850 FXN act: -2; HIV Env fusion: 0; F508del corr: 2

How did COc1ccc(NC(=O)N[C@@H]2CC[C@H](CC(=O)NC3CCCCC3)O[C@H]2CO)cc1 do in these assays?
EWS-Fli block: -2; PAX8 inh HTS: 9; HIV Env fusion: 14[16.7 µM]; F508del corr: -2

What do the screens show for `Brc1ccc2ncnc(NCc3ccco3)c2c1`?
PAX8 inh HTS: -51; GAA850 FXN act: -4; HIV Env fusion: 67*

How did C/C=C/c1ccc2c(c1)O[C@@H](CN(C)C(=O)C1CCC1)[C@H](C)CN([C@@H](C)CO)S2(=O)=O do in these assays?
EWS-Fli block: 4; HIV Env fusion: -24[16.7 µM]; F508del corr: 1

Results for COc1ccc(C(=O)N2CCN(c3cccc(Cl)c3)CC2)cc1 ?
EWS-Fli block: 2; GAA850 FXN act: 2; F508del corr: -1

What do the screens show for `C[C@@H](O)C#Cc1ccc([C@H]2[C@H](CO)N3CCCCN(S(=O)(=O)c4ccccc4)C[C@@H]23)cc1`?
EWS-Fli block: 9; PAX8 inh HTS: -13; F508del corr: 0

How did CC(=O)c1ccc(Nc2c3c(nc4ccccc24)CCCC3)cc1 do in these assays?
EWS-Fli block: 71*; PAX8 inh HTS: 12; GAA850 FXN act: -1; HIV Env fusion: 0; F508del corr: 8

What do the screens show for `Cc1onc(-c2ccccc2Cl)c1C(=O)N1CCN(C=O)CC1`?
PAX8 inh HTS: 4; GAA850 FXN act: -1; HIV Env fusion: -14; F508del corr: 6

Results for CO[C@@H]1CN(C)C(=O)c2ccc(NC(=O)c3ccc(-c4ccccc4)cc3)cc2OC[C@@H](C)NC[C@H]1C ?
EWS-Fli block: 42; PAX8 inh HTS: 68*; F508del corr: -17

How did COc1cccc(C#Cc2ccc([C@@H]3[C@H](C#N)N(C(=O)c4ccccn4)[C@H]3CO)cc2)c1 do in these assays?
EWS-Fli block: -26; PAX8 inh HTS: 98*; F508del corr: 2

Results for COc1ccc2c3c(n(C)c2c1)[C@@H](CO)N(C(=O)Nc1ccc(F)cc1)CC31CCN(Cc2cccc(F)c2)CC1 ?
EWS-Fli block: 40; HIV Env fusion: 82*[16.7 µM]; F508del corr: 5

What do the screens show for `CCN1CCN(C(c2cc3cccc(C)c3[nH]c2=O)c2nnnn2Cc2ccccc2)CC1` (stereo not drawn)?
GAA850 FXN act: 0; HIV Env fusion: -51

Results for O=C(CSc1nc2ncc(Br)cc2[nH]1)c1cccc([N+](=O)[O-])c1 ?
EWS-Fli block: 67*; PAX8 inh HTS: 15; GAA850 FXN act: -1; HIV Env fusion: -15

Results for COc1ccccc1S(=O)(=O)N(C)C[C@@H]1Oc2cc(C#CCC3CCCC3)ccc2S(=O)(=O)N([C@@H](C)CO)C[C@@H]1C ?
EWS-Fli block: 10; PAX8 inh HTS: 76*; HIV Env fusion: 38[16.7 µM]; F508del corr: 3

How did COc1ccc(S(=O)(=O)N(C)C[C@H]2OCCCC[C@H](C)Oc3ccc(NC(=O)CCCN(C)C)cc3C(=O)N([C@@H](C)CO)C[C@@H]2C)cc1 do in these assays?
EWS-Fli block: -7; PAX8 inh HTS: 16; HIV Env fusion: -11[16.7 µM]; F508del corr: -3

Results for Cc1ccc(-c2ccc3c(c2)O[C@@H](CN(C)C(=O)Nc2ccc(F)cc2)[C@@H](C)CN([C@H](C)CO)S3(=O)=O)cc1 ?
EWS-Fli block: 8; HIV Env fusion: 7[16.7 µM]; F508del corr: 8.5*

What do the screens show for `COc1cc(/C=C/C(=O)OCC(=O)NC(=O)NC(C)C)ccc1O`?
EWS-Fli block: 20; PAX8 inh HTS: 7; GAA850 FXN act: 1; HIV Env fusion: 57*; F508del corr: 0

What do the screens show for `C[C@H]1CCCCO[C@@H](CN(C)Cc2ccc(C(F)(F)F)cc2)[C@@H](C)CN([C@@H](C)CO)C(=O)c2cc(NS(=O)(=O)c3ccc(Cl)cc3)ccc2O1`?
EWS-Fli block: 0; PAX8 inh HTS: 102*; HIV Env fusion: 18[16.7 µM]; F508del corr: 2

What do the screens show for `O=c1cnc2ccccc2n1Cc1ccc(Br)cc1`?
EWS-Fli block: -89; PAX8 inh HTS: -62; GAA850 FXN act: 7; HIV Env fusion: -13; F508del corr: 0

What do the screens show for `COc1ccccc1[C@@H]1C(c2ccc(F)cc2)=NN(c2ccccc2)[C@H]1C(=O)N1CCOC1=O`?
EWS-Fli block: -1; PAX8 inh HTS: -1; GAA850 FXN act: 6; HIV Env fusion: 82*; F508del corr: 3

What do the screens show for `COc1ccc(-n2c(-c3ccc(Cl)cc3)c[n+]3c2CCCCC3)cc1`?
EWS-Fli block: 14; PAX8 inh HTS: 52; GAA850 FXN act: 0; HIV Env fusion: -7; F508del corr: 4

What do the screens show for `O=C1N[C@H](Cc2ccccc2)COCn2nncc2CC[C@@H]1Cc1ccccc1`?
EWS-Fli block: -1; PAX8 inh HTS: 7; HIV Env fusion: -20[16.7 µM]

What do the screens show for `COc1cc(OC)c(C(=O)C=Cc2ccc(OC)c(OC)c2)c(OC)c1`?
EWS-Fli block: -7; PAX8 inh HTS: 41; GAA850 FXN act: 0; HIV Env fusion: -23; F508del corr: 0

Results for COc1ccc(CCNC(=O)/C=C/c2ccc3ccccc3n2)cc1OC ?
EWS-Fli block: 19; PAX8 inh HTS: 77*; GAA850 FXN act: 2; HIV Env fusion: -16; F508del corr: -3

How did COc1cc(/C=C(\C#N)c2nc3ccccc3[nH]2)cc(OC)c1O do in these assays?
EWS-Fli block: -15; PAX8 inh HTS: -5; GAA850 FXN act: 0; HIV Env fusion: -82; F508del corr: 10*

What do the screens show for `C[C@@H]1CCCCO[C@@H](CN(C)Cc2ccccc2)[C@@H](C)CN([C@@H](C)CO)C(=O)c2cc(NC(=O)Nc3ccccc3)ccc2O1`?
EWS-Fli block: -12; PAX8 inh HTS: 7; HIV Env fusion: -17[16.7 µM]; F508del corr: 2

How did O=C1CCC(CCc2nc3ccccc3[nH]2)(c2ccccc2)C(=O)N1 (stereo not drawn) do in these assays?
EWS-Fli block: -1; PAX8 inh HTS: 14; GAA850 FXN act: -1; HIV Env fusion: -10; F508del corr: 11*

Results for C[C@@H]1CN([C@@H](C)CO)C(=O)c2cc(NC(=O)CCC(F)(F)F)ccc2O[C@@H](C)CCCCO[C@H]1CN(C)C(=O)c1ccccc1 ?
EWS-Fli block: 0; PAX8 inh HTS: 22; HIV Env fusion: 6[16.7 µM]; F508del corr: 1

Results for C[C@@H]1CCCCO[C@@H](CN(C)Cc2ccc(C(F)(F)F)cc2)[C@H](C)CN([C@H](C)CO)C(=O)c2cc(NC(=O)Nc3ccc(F)cc3)ccc2O1 ?
EWS-Fli block: 11; PAX8 inh HTS: 69*; HIV Env fusion: 60*[16.7 µM]; F508del corr: -1

Screening results deposited in PubChem BioAssay by several laboratories.
